This is an account of results in PubChem BioAssay (NCI).

Structures are written as SMILES. About 83,000 compounds went through this panel and 20% of them were active in at least one assay; those are over-represented in the sample as a whole.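 The endpoint reported here, percent growth, reads 100 for growth as untreated, 0 for no net growth and -100 for all cells dead.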 Unmarked numbers belong to inactive results. Calls of active or inactive are those of the source. How the source made its calls: active means growth percent below 10; inactive means the rest.

Among the test systems are NCI-H23 lung; NCI-H226 lung; NCI-H322M lung; HOP-62 NSCLC; NCI-H460 lung; HOP-92 NSCLC; NCI-H522 lung; A549/ATCC NSCLC; 786-0 renal; COLO 205 colon; DU-145 prostate; K-562 leukemia; MALME-3M melanoma; MDA-MB-231 breast; RXF 393 renal; SF-268 CNS; SF-295 CNS; SF-539 CNS; UACC-257 melanoma; M14 melanoma.
Holding throughout (test): NCI-60 one-dose screen, 48 h (100 = growth as untreated, 0 = no growth, -100 = all killed)
What all share (conditions): 10 µM unless noted

Take `COc1cc(-c2nc(N=Nc3c(O)[nH]c4ccc(Br)cc34)[nH]c(=O)c2C#N)cc(OC)c1OC`: the growth with NCI-H23 lung was 102%; with NCI-H226 lung, 84.1%; in the assay on NCI-H322M lung, 99.4%; with HOP-62 NSCLC it was 105%; in the assay with NCI-H460 lung, 104%; with HOP-92 NSCLC, 92.8%. In addition, the growth with NCI-H522 lung was 84.9%; with A549/ATCC NSCLC it was 99.4%; in the assay with 786-0 renal, 99.8%; in the assay with COLO 205 colon, 114%; with DU-145 prostate, 103%; with K-562 leukemia it was 90.9%. Moreover, the growth in the assay on MALME-3M melanoma is 94.9%; in the assay with MDA-MB-231 breast, 93.9%; with RXF 393 renal, 102%; with SF-268 CNS it was 101%; in the assay on SF-295 CNS, 91.1%; with SF-539 CNS, 96%. Besides, the growth in the assay with UACC-257 melanoma is 91.9%; in the assay with M14 melanoma, 97.1%.

Turning to `C=C(C)[C@@H]1C[C@H](O)Cc2cc(F)ccc2N1`, the growth is 96.9% in the assay on NCI-H23 lung; 95.6% with NCI-H226 lung; 102% in the assay on NCI-H322M lung; 87.4% in the assay with HOP-62 NSCLC; 101% in the assay with NCI-H460 lung; 95.6% in the assay on HOP-92 NSCLC. The growth in the assay on NCI-H522 lung was 93.7%; with A549/ATCC NSCLC, 97.5%; in the assay on 786-0 renal, 105%; in the assay on COLO 205 colon, 101%; in the assay on DU-145 prostate it was 107%; in the assay with K-562 leukemia, 42.2%. Further, the growth in the assay with MALME-3M melanoma was 109%; in the assay on MDA-MB-231 breast, 108%; in the assay with RXF 393 renal it was 100%; in the assay with SF-268 CNS, 113%; in the assay on SF-295 CNS, 116%; in the assay with SF-539 CNS it was 86.3%. In addition, the growth with UACC-257 melanoma was 93.3%; in the assay on M14 melanoma, 88.6%.

As for `COc1cc(-c2nc(-c3nc4ccc(Cl)cc4[nH]3)cc3c2[nH]c2ccccc23)cc(OC)c1OC`, the growth in the assay with NCI-H23 lung was 71.5%; in the assay with NCI-H226 lung it was 73.2%; with NCI-H322M lung, 82.9%; in the assay with HOP-62 NSCLC, 83.7%; in the assay with NCI-H460 lung, 73.8%; in the assay on HOP-92 NSCLC, 51.8%. In addition, the growth is 39.7% with NCI-H522 lung; 59.2% with A549/ATCC NSCLC; 81% in the assay on 786-0 renal; 84.6% with COLO 205 colon; 86.8% in the assay with DU-145 prostate; 54.1% in the assay on K-562 leukemia. For the same compound, the growth in the assay on MALME-3M melanoma is 92.7%; with MDA-MB-231 breast, 4.62% (active); in the assay with RXF 393 renal it was 63.5%; in the assay on SF-268 CNS it was 68%; in the assay with SF-295 CNS, 61.3%; in the assay on SF-539 CNS it was 67.3%. The growth was 100% with UACC-257 melanoma and 71.7% in the assay on M14 melanoma.

With `COc1ccc(-c2nc(/C=N/Nc3cc(C)nc4ccc(Br)cc34)c(C)o2)cc1`, the growth in the assay with NCI-H23 lung was -41.9% (active); in the assay on NCI-H226 lung, -37.4% (active); with NCI-H322M lung it was -96.2% (active); with HOP-62 NSCLC, 64.5%; in the assay with NCI-H460 lung it was -80.6% (active); in the assay with HOP-92 NSCLC it was -84.3% (active). The growth in the assay on NCI-H522 lung was -58.4% (active); in the assay on A549/ATCC NSCLC, -61% (active); in the assay on 786-0 renal, -81.5% (active); in the assay on COLO 205 colon, -75.6% (active); with DU-145 prostate it was -90.2% (active); in the assay with K-562 leukemia, -49.1% (active). In addition, the growth was -84.6% (active) in the assay on MALME-3M melanoma; -89.2% (active) in the assay on MDA-MB-231 breast; -90.9% (active) with RXF 393 renal; -72.9% (active) in the assay on SF-268 CNS; -90.4% (active) with SF-295 CNS; -96.1% (active) in the assay on SF-539 CNS. Besides, the growth in the assay on UACC-257 melanoma is 108%; in the assay on M14 melanoma, 1.07% (active).

As to `Cc1ccc(S(=O)(=O)n2cc(C(=O)C(=O)Nc3ccncc3)c3ccccc32)cc1`, the growth with NCI-H23 lung is 36.4%; in the assay on NCI-H226 lung, 64.2%; in the assay on NCI-H322M lung, 94.7%; in the assay on HOP-62 NSCLC, 33.4%; with NCI-H460 lung it was 80.4%; in the assay with HOP-92 NSCLC, 38.5%. For the same compound, the growth was 1.71% (active) in the assay on NCI-H522 lung; 73.5% with A549/ATCC NSCLC; 29.5% with 786-0 renal; 107% with COLO 205 colon; 22.4% in the assay with DU-145 prostate; 23.8% in the assay with K-562 leukemia. The growth in the assay with MALME-3M melanoma is 48.4%; in the assay with MDA-MB-231 breast, 42.9%; in the assay on RXF 393 renal it was 9.66% (active); with SF-268 CNS, 44.6%; with SF-295 CNS, 16.4%; with SF-539 CNS, 15%. The figures for the growth in the assay on UACC-257 melanoma and in the assay with M14 melanoma were 63.3% and 18.1%, respectively.

Regarding `Cc1csc(NC(c2ccc(Br)cc2)c2c(C)nc3ccccn23)n1` (stereo not given), the growth in the assay on NCI-H23 lung was 84%; in the assay on NCI-H226 lung, 81.6%; in the assay on NCI-H322M lung it was 84.9%; in the assay on HOP-62 NSCLC, 92.8%; in the assay with NCI-H460 lung it was 98.4%; in the assay on HOP-92 NSCLC it was 42.9%. In addition, the growth in the assay on NCI-H522 lung was 89.3%; in the assay on A549/ATCC NSCLC it was 87.6%; in the assay on 786-0 renal, 90.4%; in the assay on COLO 205 colon it was 90.2%; with DU-145 prostate, 107%; with K-562 leukemia, 79.9%. Moreover, the growth in the assay with MALME-3M melanoma is 88.4%; with MDA-MB-231 breast it was 84%; in the assay with RXF 393 renal, 112%; in the assay on SF-268 CNS it was 92.2%; in the assay with SF-295 CNS, 74.7%; in the assay on SF-539 CNS, 101%. Further, the growth in the assay on UACC-257 melanoma is 76.1%; with M14 melanoma it was 90.6%.

Consider `O=C1/C(=C/c2ccc([N+](=O)[O-])cc2)CN(C(=O)CCN2CCC(=NO)CC2)C/C1=C\c1ccc([N+](=O)[O-])cc1`, for which the growth is 0.382% (active) in the assay with NCI-H23 lung; 15.1% in the assay on NCI-H226 lung; -18.7% (active) with NCI-H322M lung; -21.9% (active) in the assay on HOP-62 NSCLC; -46.3% (active) in the assay on NCI-H460 lung; -10.4% (active) with HOP-92 NSCLC. Further, the growth in the assay on NCI-H522 lung is -76.8% (active); in the assay on A549/ATCC NSCLC, 21.3%; in the assay on 786-0 renal, -37.1% (active); in the assay with COLO 205 colon, -65.3% (active); in the assay with DU-145 prostate it was -8.07% (active); in the assay with K-562 leukemia, 7.03% (active). Further, the growth in the assay on MALME-3M melanoma was -20.3% (active); in the assay on MDA-MB-231 breast, -69.1% (active); in the assay on RXF 393 renal it was -76.5% (active); in the assay with SF-268 CNS, -22.4% (active); in the assay with SF-295 CNS, -28.6% (active); in the assay on SF-539 CNS it was -42.8% (active). Moreover, the growth with UACC-257 melanoma is -4.87% (active); in the assay with M14 melanoma, -33.4% (active).

As to `O=C(O)c1nc(-c2ccccc2)oc1N1CCOCC1`, the growth was 98% in the assay with NCI-H23 lung; 103% with NCI-H226 lung; 91.8% with NCI-H322M lung; 97% in the assay on HOP-62 NSCLC; 102% in the assay on NCI-H460 lung; 84.6% with HOP-92 NSCLC. Further, the growth was 95.9% in the assay on NCI-H522 lung; 100% in the assay with A549/ATCC NSCLC; 97.5% with 786-0 renal; 102% in the assay on COLO 205 colon; 109% with DU-145 prostate; 94% in the assay on K-562 leukemia. The growth with MALME-3M melanoma is 120%; in the assay with MDA-MB-231 breast, 94.3%; with RXF 393 renal, 104%; with SF-268 CNS, 98.3%; in the assay with SF-295 CNS it was 107%; in the assay with SF-539 CNS, 115%. For the same compound, the growth with UACC-257 melanoma is 104%; with M14 melanoma, 106%.
